Test results: PubChem BioAssay (Tox21)
Results filed as inconclusive are left out. Calls of active or inactive are those of the source. Unless noted, calls come from the whole dose curve; as a rule, active = well fitted curve in the direction sought with a large enough effect in the repeat runs; inconclusive = weak or mixed curves; inactive = no such curve, though single readings can be large; an effect the other way counts as inactive or inconclusive.

Experiments:
[1] = target: Thyrotropin receptor (Homo sapiens) (UniProt P16473); experiment: qHTS assay to identify small molecule antagonists of the thyroid stimulating hormone receptor (TSHR) signaling pathway (AID 1259385; calls by dose curve; note: nearly all actives have a fitted effect of over 20% in size)
Procedure, shortened: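 TSHR-HEK293 cells (800/well) plated 18 h, then compounds with Ro20-1724 and TSH at 1.5 ng/mL final, 30 min at room temperature. cAMP quantified by HTRF (cAMP-d2/anti-cAMP-cryptate, 1 h); 15 concentrations in triplicate.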

[2] = qHTS assay to identify small molecule agonists of the estrogen receptor alpha (ER-alpha) signaling pathway in the presence of an antagonist - cell viability counter screen (AID 1259386);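 note: series mostly up to about 92 µM; cells exposed to compounds for 22 h at 37 °C before the viability read; nearly all actives have a fitted effect of over 30% in size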
Procedure, shortened: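 The test measures whether compounds kill ER-alpha reporter cells (VM7Luc4E2) under antagonist co-treatment (ICI-182,780, 10.0nM). Fluorescence from CellTiter-Fluor is read after a 22hr exposure.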

[3] = target: Progesterone receptor (Homo sapiens) (UniProt P06401); experiment: qHTS assay to identify small molecule agonists of the progesterone receptor (PR) signaling pathway (AID 1346784; calls by dose curve; note: nearly all actives have a fitted effect of over 30% in size)
Procedure, shortened: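 Agonist mode, quantitative HTS format in a HEK 293T line expressing a UAS-controlled beta-lactamase reporter; 16 hr compound exposure at 37C in 2% charcoal-stripped FBS, then LiveBLAzer B/G FRET fluorescence.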

[4] = target: Progesterone receptor (Homo sapiens) (UniProt P06401); experiment: qHTS assay to identify small molecule antagonists of the progesterone receptor (PR) signaling pathway (AID 1346795; active = well fitted inhibition curve with a large enough effect in the signal ratio in the repeat runs, not every such curve was filed as active; the % refers to the signal ratio)
Procedure, shortened: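 HEK293T PR-UAS-bla reporter cells in charcoal-stripped serum (2%) received compound after a 6 hr settling period, followed by R5020 agonist at 1 nM final; 16 hr incubation preceded the FRET substrate step and fluorescence measurement.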

[5] = qHTS assay to identify small molecule antagonists of the progesterone receptor (PR) signaling pathway - cell viability counter screen (AID 1346798); note: series mostly up to about 92 µM; nearly all actives have a fitted effect of over 50% in size
Procedure, shortened: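 Same-well multiplex: after 16 hr at 37C with compound and R5020 stimulation, HEK293T cells carrying a UAS-bla reporter received LiveBLAzer substrate (2 hr RT), then CellTiter-Glo (30 min RT) for luminescent viability.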

[6] = qHTS assay to identify small molecule agonists of the progesterone receptor (PR) signaling pathway - cell viability counter screen (AID 1346799; calls by dose curve; note: nearly all actives have a fitted effect of over 45% in size; note: potency is the fitted concentration of half-maximal effect)
Procedure, shortened: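 Counter screen for cytotoxicity: compound-treated PR-UAS-bla HEK293T cells (16 hr, 37C, 5% CO2) were assayed with CellTiter-Glo, luminescence measured after 30 min at room temperature.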

[7] = qHTS assay to identify small molecule antagonists of the TGF-beta/Smad signaling pathway - cell viability counter screen (AID 1346824); note: nearly all actives have a fitted effect of over 50% in size
Procedure, shortened: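 SBE-bla HEK 293T cells, incubated overnight, then compound plus 0.25 ng/mL TGF-beta1 (stock added) for 5 hr at 37 C. Viability was read in the same wells by CellTiter-Glo luminescence after 30 min at room temperature.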

[8] = qHTS assay to identify small molecule agonists of the TGF-beta/Smad signaling pathway - cell viability counter screen (AID 1346829); note: top concentration of the series differs between compounds; nearly all actives have a fitted effect of over 45% in size
Procedure, shortened: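 After overnight seating at 37 C and 5% CO2, reporter cells got compounds for 5 hr and FRET substrate for 2 hr; cell viability then came from CellTiter-Glo luminescence.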

[9] = qHTS assay to identify small molecule agonists of the TGF-beta/Smad signaling pathway (AID 1346859; active = well fitted activation curve with a large enough effect in the signal ratio in the repeat runs, not every such curve was filed as active; the % refers to the signal ratio; note: series mostly up to about 77 µM)
Procedure, shortened: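 Smad-responsive beta-lactamase reporter cells (HEK 293T) received compounds from DMSO stocks after overnight attachment, were incubated 5 hr, then treated 2 hr with FRET substrate before dual-emission fluorescence measurement (405 nm excitation).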

[10] = target: Thyrotropin-releasing hormone receptor (Homo sapiens) (UniProt P34981); experiment: qHTS assay to identify small molecule agonists of the thyrotropin-releasing hormone receptor (TRHR) signaling pathway (AID 1346891; calls by dose curve;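 note: HEK293 cells expressing TRHR with calcium dye readout; series mostly up to about 58 µM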)
Procedure, shortened: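 Agonist-mode calcium mobilisation screen: TRHR-transfected HEK293 cells cultured overnight (18 h), dye-loaded for 2 h at 37 °C, exposed to compounds, and monitored by fluorescence for 3 min.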

[11] = Caspase-3/7 induction in HepG2 cells by small molecules, qHTS assay (AID 1346978); note: nearly all actives have a fitted effect of over 15% in size
Procedure, shortened: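 Wild-type HepG2 cells, 2,000/well, settled 5 hr at 37 C and 5% CO2, then compound-treated for 17 hr; caspase-3/7 activity read by luminescent Caspase-Glo 3/7 after 30 min at room temperature.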

[12] = Caspase-3/7 induction in CHO-K1 cells by small molecules, qHTS cell viability counter screen (AID 1346979); note: nearly all actives have a fitted effect of over 35% in size
Procedure, shortened: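 In the same wells as the caspase read, viability of compound-treated wild-type CHO-K1 cells was assessed using CellTiter-Fluor, added after 16hr at 37C and measured by fluorescence following 1hr further incubation.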

[13] = Caspase-3/7 induction in CHO-K1 cells by small molecules, qHTS assay (AID 1346980); note: nearly all actives have a fitted effect of over 15% in size
Procedure, shortened: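 Wild-type CHO-K1 cells exposed to compounds for 17hr at 37 C, 5% CO2. Caspase-3/7 activity then measured by Caspase-Glo 3/7 luminescence after 30min at room temperature.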

[14] = Caspase-3/7 induction in HepG2 cells by small molecules, qHTS cell viability counter screen (AID 1346981); note: series mostly up to about 92 µM; nearly all actives have a fitted effect of over 30% in size
Procedure, shortened: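 Treatment of HepG2 cells with DMSO-delivered compounds ran 16 hr at 37 C following a 5-hr pre-incubation of 2,000 cells/well. CellTiter-Fluor fluorescence, read after 1 hr, served as the viability measure in a qHTS format.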

[15] = target: Nuclear receptor subfamily 1 group I member 2 (Homo sapiens) (UniProt O75469); experiment: Human pregnane X receptor (PXR) small molecule agonists, qHTS assay (AID 1346982); note: nearly all actives have a fitted effect of over 35% in size
Procedure, shortened: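 Stable HepG2 line reporting PXR-mediated CYP3A4 expression via luciferase. Treatment: 24 hr with compounds in DMSO at 37 C. Detection: ONE-Glo luminescence.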

[16] = target: Nuclear receptor subfamily 1 group I member 2 (Rattus norvegicus) (UniProt Q9R1A7); experiment: Rat pregnane X receptor (rPXR) activation by small molecules, qHTS assay (AID 1346983); settings: rPXR luciferase reporter cells, One-Glo luminescence, 24 h; max activation: hits give high values; note: nearly all actives have a fitted effect of over 20% in size
Procedure, shortened: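 Cell-based rPXR activation assay: rPXR cells, 2,000 per well, rested 5hr at 37 C, then exposed to compounds in DMSO for 24 hr at 37 C. Luciferase activity read by One-Glo luminescence after 30 min at room temperature.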

[17] = target: Nuclear receptor subfamily 1 group I member 2 (Homo sapiens) (UniProt O75469); experiment: CYP3A4 induction through human pregnane X receptor (PXR) by small molecules, qHTS assay (AID 1346984); note: nearly all actives have a fitted effect of over 40% in size
Procedure, shortened: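 After 24 h at 37C with compound, DPX-2 cells (HepG2, co-transfected PXR response element and CYP3A4 promoter-luciferase) got 3uM final P450-Glo Luciferin-IPA for 3 h; One-Glo luminescence followed.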

[18] = target: Nuclear receptor subfamily 1 group I member 2 (Homo sapiens) (UniProt O75469); experiment: Human pregnane X receptor (PXR) activation by small molecules, qHTS assay (AID 1346985); note: nearly all actives have a fitted effect of over 40% in size
Procedure, shortened: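 DPX-2 cells (HepG2 co-transfected with a PXR response element and a CYP3A4-promoter luciferase construct) were seeded at 2,000 per well, rested 5 hr at 37C, then exposed to DMSO-dissolved compounds for 24 hr. Activation was read as luciferase luminescence.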

[19] = target: Thyrotropin-releasing hormone receptor (Homo sapiens) (UniProt P34981); experiment: qHTS assay to identify small molecule antagonists of the thyrotropin-releasing hormone receptor (TRHR) signaling pathway (AID 1346877; active = well fitted inhibition curve with a large enough effect in the repeat runs, not every such curve was filed as active; note: series mostly up to about 51 µM)
Procedure, shortened: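 Overnight-plated (18 h, 37 °C) HEK293 cells expressing TRHR were dye-loaded 2 h, treated with compound, then stimulated with TRH at 1 nM final. Fluorescence intensity was captured every second for 3 min.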

[20] = Human pregnane X receptor (PXR) small molecule agonists, qHTS cell viability counter screen (AID 1346977); note: nearly all actives have a fitted effect of over 50% in size
Procedure, shortened: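 Measures live-cell protease fluorescence (CellTiter-Fluor) in PXR-Luc HepG2 cells treated 24hr with compounds at 37C. Cells had 5hr to attach before pin transfer of DMSO solutions.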
% is set by controls: 0 for no effect and ±100 for the full control effect.

Sequence of Thyrotropin receptor (Homo sapiens) (P16473 whole entry, looked up): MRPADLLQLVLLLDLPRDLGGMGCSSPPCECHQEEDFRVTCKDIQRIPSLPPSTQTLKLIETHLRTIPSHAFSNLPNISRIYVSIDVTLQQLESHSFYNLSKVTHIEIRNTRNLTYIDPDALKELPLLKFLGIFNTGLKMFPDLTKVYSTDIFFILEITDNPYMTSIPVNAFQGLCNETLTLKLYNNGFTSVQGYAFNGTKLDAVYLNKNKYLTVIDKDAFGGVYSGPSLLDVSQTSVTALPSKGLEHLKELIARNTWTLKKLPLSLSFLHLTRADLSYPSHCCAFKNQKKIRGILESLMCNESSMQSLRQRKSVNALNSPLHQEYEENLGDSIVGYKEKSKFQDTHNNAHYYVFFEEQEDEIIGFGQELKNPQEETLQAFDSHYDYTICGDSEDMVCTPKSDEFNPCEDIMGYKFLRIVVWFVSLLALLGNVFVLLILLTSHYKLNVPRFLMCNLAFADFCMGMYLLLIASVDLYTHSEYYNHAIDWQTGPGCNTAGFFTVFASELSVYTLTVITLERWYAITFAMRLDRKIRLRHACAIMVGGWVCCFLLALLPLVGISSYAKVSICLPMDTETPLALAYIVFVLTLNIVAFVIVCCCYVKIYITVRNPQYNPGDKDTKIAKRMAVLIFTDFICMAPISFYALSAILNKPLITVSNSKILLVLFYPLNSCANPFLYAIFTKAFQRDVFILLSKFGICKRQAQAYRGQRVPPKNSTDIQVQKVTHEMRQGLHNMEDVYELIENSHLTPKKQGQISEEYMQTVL
Sequence of Nuclear receptor subfamily 1 group I member 2 (Rattus norvegicus) (Q9R1A7 whole entry, looked up): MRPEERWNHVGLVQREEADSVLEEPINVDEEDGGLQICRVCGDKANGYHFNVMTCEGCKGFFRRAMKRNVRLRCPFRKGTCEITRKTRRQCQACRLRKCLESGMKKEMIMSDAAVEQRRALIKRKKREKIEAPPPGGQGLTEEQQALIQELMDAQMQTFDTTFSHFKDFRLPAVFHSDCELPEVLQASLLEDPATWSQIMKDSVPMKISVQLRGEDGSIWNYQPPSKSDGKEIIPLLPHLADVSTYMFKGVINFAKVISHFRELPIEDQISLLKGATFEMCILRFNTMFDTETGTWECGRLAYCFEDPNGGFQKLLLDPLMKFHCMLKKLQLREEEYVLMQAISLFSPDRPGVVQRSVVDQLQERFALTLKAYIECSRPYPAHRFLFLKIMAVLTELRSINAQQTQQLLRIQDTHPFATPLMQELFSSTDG
Sequence of Progesterone receptor (Homo sapiens) (P06401 whole entry, looked up): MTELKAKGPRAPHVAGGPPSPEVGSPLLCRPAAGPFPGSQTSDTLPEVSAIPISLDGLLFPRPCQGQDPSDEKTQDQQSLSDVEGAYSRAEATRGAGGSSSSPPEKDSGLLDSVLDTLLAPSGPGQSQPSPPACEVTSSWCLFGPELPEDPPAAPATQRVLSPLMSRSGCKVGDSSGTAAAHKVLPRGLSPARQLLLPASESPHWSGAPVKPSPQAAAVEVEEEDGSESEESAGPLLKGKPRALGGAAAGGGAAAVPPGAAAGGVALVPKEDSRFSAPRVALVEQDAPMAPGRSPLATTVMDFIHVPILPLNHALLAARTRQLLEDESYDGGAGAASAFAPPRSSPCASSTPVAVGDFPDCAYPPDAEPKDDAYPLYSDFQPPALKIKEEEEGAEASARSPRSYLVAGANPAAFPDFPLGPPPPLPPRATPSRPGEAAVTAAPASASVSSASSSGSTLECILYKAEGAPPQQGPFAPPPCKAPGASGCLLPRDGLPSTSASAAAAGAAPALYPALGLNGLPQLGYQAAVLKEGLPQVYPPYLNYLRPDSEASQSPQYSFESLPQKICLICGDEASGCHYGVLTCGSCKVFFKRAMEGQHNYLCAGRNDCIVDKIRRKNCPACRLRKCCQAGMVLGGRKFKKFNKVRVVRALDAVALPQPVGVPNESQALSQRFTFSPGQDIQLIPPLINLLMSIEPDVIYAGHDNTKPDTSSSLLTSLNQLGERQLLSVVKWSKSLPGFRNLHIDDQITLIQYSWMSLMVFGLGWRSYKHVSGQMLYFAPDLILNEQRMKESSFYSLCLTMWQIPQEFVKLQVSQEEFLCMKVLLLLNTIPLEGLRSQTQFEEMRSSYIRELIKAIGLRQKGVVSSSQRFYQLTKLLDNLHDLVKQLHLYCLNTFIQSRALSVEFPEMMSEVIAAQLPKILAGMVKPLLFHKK
Sequence of Nuclear receptor subfamily 1 group I member 2 (Homo sapiens) (O75469 whole entry, looked up): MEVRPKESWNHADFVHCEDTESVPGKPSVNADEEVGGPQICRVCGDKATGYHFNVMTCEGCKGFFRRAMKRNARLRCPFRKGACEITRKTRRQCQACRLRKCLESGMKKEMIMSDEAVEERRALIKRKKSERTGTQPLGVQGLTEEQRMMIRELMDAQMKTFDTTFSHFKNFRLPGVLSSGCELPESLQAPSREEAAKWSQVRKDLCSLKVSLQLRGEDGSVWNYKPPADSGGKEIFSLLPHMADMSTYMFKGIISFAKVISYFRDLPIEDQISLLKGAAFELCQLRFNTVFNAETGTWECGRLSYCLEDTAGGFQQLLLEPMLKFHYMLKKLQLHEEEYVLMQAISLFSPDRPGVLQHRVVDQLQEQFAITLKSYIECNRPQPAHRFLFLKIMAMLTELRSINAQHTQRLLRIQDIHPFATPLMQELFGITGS
Sequence of Thyrotropin-releasing hormone receptor (Homo sapiens) (P34981 whole entry, looked up): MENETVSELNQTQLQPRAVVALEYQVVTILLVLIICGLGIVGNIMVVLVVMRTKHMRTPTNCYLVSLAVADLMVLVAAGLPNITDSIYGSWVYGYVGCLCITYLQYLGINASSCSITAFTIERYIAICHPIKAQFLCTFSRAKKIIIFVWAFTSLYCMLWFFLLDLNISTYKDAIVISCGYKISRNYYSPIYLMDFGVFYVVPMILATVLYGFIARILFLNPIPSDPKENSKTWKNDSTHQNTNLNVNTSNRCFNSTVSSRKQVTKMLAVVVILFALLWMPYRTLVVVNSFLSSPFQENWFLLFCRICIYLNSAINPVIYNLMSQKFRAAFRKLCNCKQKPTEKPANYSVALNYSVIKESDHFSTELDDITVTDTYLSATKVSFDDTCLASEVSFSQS

CC(=O)Oc1cc(C(C)C)c(OCCN(C)C)cc1C
inactive: Potency [1] | Potency [2] | Potency [3] | Potency [4] | Potency [5] | Potency [6] | outcome [7] | outcome [8] | outcome [9] | Potency [10] | Potency [11] | Potency [12] | outcome [13] | Potency [14] | Potency [15] | max activation [16] -1.16% | Potency [17] | Potency [18]

CC(C)S
inactive: Potency [1] | Potency [2] | Potency [3] | Potency [4] | Potency [5] | Potency [6] | outcome [7] | outcome [8] | outcome [9] | outcome [19] | Potency [10] | Potency [20] | Potency [11] | Potency [12] | outcome [13] | Potency [14] | Potency [15]

COC(C)CCO (centres undefined)
inactive: Potency [1] | Potency [2] | Potency [3] | Potency [4] | Potency [5] | Potency [6] | outcome [7] | outcome [8] | outcome [9] | Potency [10] | Potency [20] | Potency [11] | Potency [12] | outcome [13] | Potency [15]

OC[C@H]1O[C@@H](O[C@H]2[C@H](O)[C@@H](O)[C@H](O)O[C@@H]2CO)[C@H](O)[C@@H](O)[C@H]1O
inactive: Potency [1] | Potency [2] | Potency [3] | Potency [4] | Potency [5] | Potency [6] | outcome [7] | outcome [8] | outcome [9] | outcome [19] | Potency [10] | Potency [11] | Potency [12] | outcome [13] | Potency [14] | Potency [15]

CCCCNc1ccc(C(=O)OCCN(CC)CC)cc1
inactive: Potency [1] | Potency [2] | Potency [3] | Potency [4] | Potency [5] | Potency [6] | outcome [7] | outcome [8] | outcome [9] | outcome [19] | Potency [10] | Potency [20] | Potency [11] | Potency [12] | outcome [13] | Potency [14]

CCCCNc1cc(C(=O)O)cc(S(N)(=O)=O)c1Oc1ccccc1
inactive: Potency [1] | Potency [2] | Potency [3] | Potency [4] | Potency [5] | Potency [6] | outcome [7] | outcome [8] | outcome [9] | outcome [19] | Potency [10] | Potency [20] | Potency [11] | Potency [12] | outcome [13]

CC(C)C(=O)OC/C=C/c1ccccc1
inactive: Potency [1] | Potency [2] | Potency [3] | Potency [4] | Potency [5] | Potency [6] | outcome [7] | outcome [8] | outcome [9] | Potency [10] | Potency [20] | Potency [11] | Potency [12] | outcome [13] | Potency [14] | Potency [15]

CC1=C(O)C(=O)OC1C (centres undefined)
inactive: Potency [1] | Potency [2] | Potency [3] | Potency [4] | Potency [5] | Potency [6] | outcome [7] | outcome [8] | outcome [9] | outcome [19] | Potency [10] | Potency [11] | Potency [12] | outcome [13] | Potency [14] | Potency [15]

Cc1c(N)cccc1N
inactive: Potency [1] | Potency [2] | Potency [3] | Potency [4] | Potency [5] | Potency [6] | outcome [7] | outcome [8] | outcome [9] | outcome [19] | Potency [10] | Potency [20] | Potency [12] | outcome [13] | Potency [14]

Cc1ncc(CO)c(CN)c1O
inactive: Potency [1] | Potency [2] | Potency [3] | Potency [4] | Potency [5] | Potency [6] | outcome [7] | outcome [8] | outcome [9] | outcome [19] | Potency [10] | Potency [20] | outcome [13] | Potency [14] | Potency [15] | max activation [16] -1.2% | Potency [17] | Potency [18]

CCCCC1CCC(=O)O1 (centres undefined)
inactive: Potency [1] | Potency [2] | Potency [3] | Potency [4] | Potency [5] | Potency [6] | outcome [7] | outcome [8] | outcome [9] | Potency [10] | Potency [11] | Potency [12] | outcome [13] | Potency [14] | Potency [15]

FC(F)(F)C(F)(F)C(F)(F)C(F)(F)C(F)(F)C(F)(F)C(F)(F)C(F)(F)Br
inactive: Potency [1] | Potency [2] | Potency [3] | Potency [4] | Potency [5] | Potency [6] | outcome [7] | outcome [8] | outcome [9] | outcome [19] | Potency [10] | Potency [20] | Potency [11] | Potency [12] | outcome [13] | Potency [14] | Potency [15] | max activation [16] -2.79% | Potency [17] | Potency [18]

CCN[C@H]1CN(CCCOC)S(=O)(=O)c2sc(S(N)(=O)=O)cc21
inactive: Potency [1] | Potency [2] | Potency [3] | Potency [4] | Potency [5] | Potency [6] | outcome [7] | outcome [8] | outcome [9] | outcome [19] | Potency [10] | Potency [20] | Potency [11] | Potency [12] | outcome [13] | Potency [14] | Potency [15] | max activation [16] -3.62% | Potency [17] | Potency [18]

COC(=O)C(C)O (centres undefined)
inactive: Potency [1] | Potency [2] | Potency [3] | Potency [4] | Potency [5] | Potency [6] | outcome [7] | outcome [8] | outcome [9] | Potency [10] | Potency [20] | Potency [12] | outcome [13] | Potency [14] | Potency [15]

CCCCCCCCc1ccc(S(=O)(=O)O)cc1
active: Potency [6] 19.2 µM
inactive: Potency [1] | Potency [2] | Potency [3] | Potency [4] | Potency [5] | outcome [7] | outcome [8] | outcome [9] | outcome [19] | Potency [10] | Potency [20] | Potency [12] | outcome [13] | Potency [14] | Potency [15]

CC/C=C\CCOC(=O)CCCCC
inactive: Potency [1] | Potency [2] | Potency [3] | Potency [4] | Potency [5] | Potency [6] | outcome [7] | outcome [8] | outcome [9] | Potency [10] | Potency [20] | Potency [11] | Potency [12] | outcome [13] | Potency [14] | Potency [15]
